Reference: PubChem BioAssay AID624170 (National Center for Advancing Translational Sciences (NCATS), 2012)
Screen size: about 410,000 compounds; about 850 (0.21%) were called active. A call without a number means that no potency is given here. Inconclusive results (about 2%) are left out. Calls come from the whole dose curve; as a rule, active = well fitted inhibition curve with a large enough effect; inconclusive = small, poorly fitted or top-dose-only effect, or another doubt; inactive = no such curve, though single readings can be large or run the other way. This excerpt belongs to a sample that is enriched for actives.

Target: Glutaminase kidney isoform, mitochondrial (Homo sapiens) (UniProt O94925)
Sequence (O94925 whole entry, looked up, canonical isoform): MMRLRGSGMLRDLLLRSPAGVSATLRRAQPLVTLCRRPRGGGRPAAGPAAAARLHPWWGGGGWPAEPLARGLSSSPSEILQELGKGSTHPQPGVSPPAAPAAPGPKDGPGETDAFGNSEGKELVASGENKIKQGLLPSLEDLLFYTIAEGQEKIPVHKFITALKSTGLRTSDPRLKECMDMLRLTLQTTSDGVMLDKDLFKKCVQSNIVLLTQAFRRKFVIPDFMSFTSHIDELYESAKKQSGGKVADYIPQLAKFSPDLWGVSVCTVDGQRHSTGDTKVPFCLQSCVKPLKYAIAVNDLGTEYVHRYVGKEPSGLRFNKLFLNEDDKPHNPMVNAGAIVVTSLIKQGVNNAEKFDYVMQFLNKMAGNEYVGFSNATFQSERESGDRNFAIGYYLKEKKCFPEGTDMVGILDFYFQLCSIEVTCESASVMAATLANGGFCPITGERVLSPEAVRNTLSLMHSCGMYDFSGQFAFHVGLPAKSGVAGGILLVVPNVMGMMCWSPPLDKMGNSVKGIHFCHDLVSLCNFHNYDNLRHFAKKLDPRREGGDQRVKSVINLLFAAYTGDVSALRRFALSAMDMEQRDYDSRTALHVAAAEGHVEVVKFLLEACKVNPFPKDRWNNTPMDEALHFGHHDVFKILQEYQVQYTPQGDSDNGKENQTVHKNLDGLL
Assay: qHTS for Inhibitors of Glutaminase (GLS)
Conditions: GLS enzymatic activity, qHTS titration; series mostly up to 99.4 µM
Text: Glutaminase (GLS) catalyzes the hydrolysis of glutamine into glutamate and ammonia. It plays a critical role in glutaminolysis, which is an important energy source for proliferating cells. It was shown that c-Myc, an oncogenic transcription factor known to regulate microRNAs and to stimulate cell proliferation, increases glutamine metabolism by stimulating the expression of GLS via direct suppression of miR23a and miR23b.
GLS is also thought to play a pathogenic role on HAD using a human HIV-1 infected macrophage system. […] GLS inhibition limits glutamate release and provides neuroprotection against HIV-1 infected macrophages.
The overall goal of this project is to identify small molecule inhibitors of GLS through quantitative high throughput screening (qHTS) of the MLSMR. A validated potent and selective inhibitor can be used as a tool molecule to further study the pharmacology of its target as well as explore its potential therapeutic application in cancer and inflammatory neurological disorders, such as HIV1-associated dementia (HAD) and multiple sclerosis.
NIH Chemical Genomics Center [NCGC]
NIH Molecular Libraries Probe Centers Network [MLPCN]
Assay Submitter (PI): Barbara S. Slusher, Johns Hopkins University
Three 3 uL of hKGA is dispensed into black well 1536-well plates in 45 mM KH2PO4 (pH 8.2), 0.02% Tween-20. Then 23 nL of compounds are added through pin tool transfer. To this, 1 uL of 1mM L-Glutamine and 1 uL of a solution of L-Glutamateoxidase, HRP, Amplex red are added. Plate is centrifuged for 25 sec before an initial fluorescence read is obtained on the ViewLux, after 30 min of RT incubation, the final read is taken on the ViewLux.
Potency is the fitted concentration of half-maximal effect.

Compound	Potency
CCC(C)n1c(O)c(/C=N/Nc2nc3c(c(=O)n(C)c(=O)n3C)n2C)c(=O)[nH]c1=S (stereo not given)	10 µM (active)
Cc1ncc(CC(=O)n2cc(C(=O)c3cc(Cl)ccc3O)cn2)s1	inactive
C[C@]12CCC3[C@@H](CCC4=CC(=O)CC[C@@]43C)C1CCC2OC(=O)CCc1ccccc1 (stereo not given in full)	inactive
CC(C)(C)c1ccc(S(=O)(=O)Nc2ccc(O)c(Sc3nc4ccccc4s3)c2)cc1	inactive
CC(C)=CCN1CC[C@@]2(C)c3cc(O)ccc3C[C@H]1[C@@H]2C	inactive
O=C1NC(=O)N(Cc2ccco2)C(=O)/C1=C\c1ccc(-c2ccc(F)cc2)o1	8.91 µM (active)
CC(=O)Oc1ccc2c3c1OC1C(OC(C)=O)C=CC4[C@@H](C2)N(C)CC[C@]314 (stereo not given in full)	inactive
O=P1(N(CCCl)CCCl)NC(OO)CCO1 (stereo not given)	inactive
COc1cc(C[C@H](C)N)c(OC)cc1Br	inactive
CC(C)CC1C(=O)N2CCCC2C2(O)OC(NC(=O)C3CC4c5cccc6[nH]cc(c56)CC4N(C)C3)(C(C)C)C(=O)N12 (stereo not given)	inactive
